This is part of a sample that, as a whole, favours compounds with a hit. Of some 83,000 tested, about 20% had one in any assay.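 How to read the values: 0–100, growth inhibition (40 = 60% inhibited); 0, no net growth; -100 to 0, cell death (-40 = 40% of starting cells died; -100 = all dead).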 Calls of active or inactive are those of the source. The calls were made as follows: active = growth percent below 10; inactive = the rest.
How the values were obtained:
Assay in all cases: NCI-60 one-dose screen, 48 h (100 = growth as untreated, 0 = no growth, -100 = all killed)
HCT-15 colon = details: 10 µM unless noted
HT29 colon = details: 10 µM unless noted
SNB-75 CNS = details: 10 µM unless noted
SNB-19 CNS = details: 10 µM unless noted
U251 CNS = details: 10 µM unless noted
PC-3 prostate = details: 10 µM unless noted
SK-MEL-5 melanoma = details: 10 µM unless noted
UACC-62 melanoma = details: 10 µM unless noted
LOX IMVI melanoma = details: 10 µM unless noted
SK-MEL-2 melanoma = details: 10 µM unless noted
EKVX NSCLC = details: 10 µM unless noted
SN12C renal = details: 10 µM unless noted
TK-10 renal = details: 10 µM unless noted
CAKI-1 renal = details: 10 µM
A498 renal = details: 10 µM unless noted
CCRF-CEM leukemia = details: 10 µM unless noted
MOLT-4 leukemia = details: 10 µM unless noted
UO-31 renal = details: 10 µM unless noted
SK-MEL-28 melanoma = details: 10 µM unless noted
ACHN renal = details: 10 µM unless noted

Measured: growth

COc1ccc(/C=C/C(=O)c2ccc(-n3cc(CN4CCN(c5cc6c(cc5F)c(=O)c(C(=O)O)cn6C5CC5)CC4)nn3)cc2)cc1OC
inactive: HCT-15 colon 33.8% | SNB-75 CNS 65.5% | SNB-19 CNS 44.7% | U251 CNS 10.6% | SK-MEL-5 melanoma 50.9% | UACC-62 melanoma 54.1% | SK-MEL-2 melanoma 97.4% | EKVX NSCLC 80% | SN12C renal 14.9% | TK-10 renal 80% | CAKI-1 renal 60% | A498 renal 54.4% | MOLT-4 leukemia 10.5%
active: HT29 colon 4.76% | PC-3 prostate 9.95% | LOX IMVI melanoma -1.51% | CCRF-CEM leukemia 3.05%

CCOC(=O)n1cnc2c(Cl)ncnc21
inactive: HCT-15 colon 112% | HT29 colon 106% | SNB-75 CNS 93.9% | SNB-19 CNS 86.4% | U251 CNS 101% | PC-3 prostate 113% | SK-MEL-5 melanoma 95.8% | UACC-62 melanoma 104% | LOX IMVI melanoma 88.6% | SK-MEL-2 melanoma 154% | EKVX NSCLC 106% | SN12C renal 119% | UO-31 renal 97% | CAKI-1 renal 89.8% | A498 renal 86% | CCRF-CEM leukemia 109% | MOLT-4 leukemia 106%

CCCCCn1ncc(-c2c(O)c(O)cc3c(O)c(-c4c(C)cc5c(-c6cnn(CCCCC)n6)c(O)c(O)cc5c4O)c(C)cc23)n1
inactive: HCT-15 colon 14% | SNB-75 CNS 34.2% | SNB-19 CNS 22% | SK-MEL-28 melanoma 25.9% | SN12C renal 18.6% | TK-10 renal 10.2% | A498 renal 53%
active: HT29 colon -20.9% | U251 CNS -33.3% | PC-3 prostate -25.3% | SK-MEL-5 melanoma -49.2% | LOX IMVI melanoma -40.7% | SK-MEL-2 melanoma 3.71% | EKVX NSCLC 9.87% | UO-31 renal -49.5% | ACHN renal 6.56% | CCRF-CEM leukemia 1.09% | MOLT-4 leukemia 6.44%

O=C1c2ccccc2C(=O)c2c(NCCN=Cc3c(O)ccc4ccccc34)cccc21
active: CCRF-CEM leukemia -46.1%
inactive: HCT-15 colon 77% | HT29 colon 88% | SNB-75 CNS 84% | SNB-19 CNS 84.9% | U251 CNS 83% | PC-3 prostate 84.5% | SK-MEL-5 melanoma 86.7% | LOX IMVI melanoma 66.7% | SK-MEL-28 melanoma 117% | SK-MEL-2 melanoma 107% | EKVX NSCLC 73.3% | SN12C renal 85.2% | UO-31 renal 49.9% | ACHN renal 65.3% | A498 renal 80.7% | MOLT-4 leukemia 76.9%

COc1cc(C(=O)NNC(=O)c2ccccc2C(=O)O)cc(OC)c1OC
active: CCRF-CEM leukemia 5.04% | MOLT-4 leukemia -5.79%
inactive: HCT-15 colon 31.8% | HT29 colon 20.8% | SNB-75 CNS 86.3% | SNB-19 CNS 49.6% | U251 CNS 39.7% | PC-3 prostate 54.7% | SK-MEL-5 melanoma 38.2% | UACC-62 melanoma 39.8% | LOX IMVI melanoma 16.9% | SK-MEL-2 melanoma 49.3% | EKVX NSCLC 83.4% | SN12C renal 40.9% | TK-10 renal 72% | A498 renal 78.7%

CCOc1ccc(NC2=C(Cl)C(=O)c3ccccc3C2=O)cc1
inactive: HT29 colon 98.2% | SNB-75 CNS 81.3% | SNB-19 CNS 62% | U251 CNS 56.9% | PC-3 prostate 72.1% | SK-MEL-5 melanoma 81.4% | UACC-62 melanoma 78.6% | SK-MEL-2 melanoma 88.2% | SN12C renal 61% | UO-31 renal 77.9% | TK-10 renal 136% | A498 renal 80.8% | CCRF-CEM leukemia 33.3% | MOLT-4 leukemia 75.7%
active: HCT-15 colon -79.9% | LOX IMVI melanoma -89.7%

CC(=O)Nc1ccc([I+]c2ccc([N+](=O)[O-])cc2)cc1
inactive: HCT-15 colon 100% | HT29 colon 81.3% | SNB-75 CNS 90.5% | SNB-19 CNS 109% | U251 CNS 81.1% | PC-3 prostate 82.3% | SK-MEL-5 melanoma 80.6% | LOX IMVI melanoma 90.5% | SK-MEL-28 melanoma 106% | SK-MEL-2 melanoma 103% | EKVX NSCLC 88.7% | SN12C renal 88.3% | UO-31 renal 60.8% | TK-10 renal 87.4% | ACHN renal 89.7% | A498 renal 104% | CCRF-CEM leukemia 89.2% | MOLT-4 leukemia 86.9%

COc1ccc(-c2cc(-c3nnc(SC/C(=N\O)c4ccccc4)n3-c3ccccc3)c3ccccc3n2)cc1
inactive: HCT-15 colon 107% | HT29 colon 99.5% | SNB-75 CNS 100% | SNB-19 CNS 105% | U251 CNS 101% | PC-3 prostate 93.6% | SK-MEL-5 melanoma 108% | LOX IMVI melanoma 95.7% | SK-MEL-28 melanoma 113% | SK-MEL-2 melanoma 95.2% | EKVX NSCLC 103% | SN12C renal 105% | UO-31 renal 75.3% | TK-10 renal 123% | A498 renal 109% | CCRF-CEM leukemia 103% | MOLT-4 leukemia 98.4%

CC(C)Cn1cnc2c3ccccc3nc(NCn3nc(-c4cc(Cl)cc(Cl)c4Cl)oc3=S)c21
inactive: HCT-15 colon 106% | HT29 colon 98.5% | SNB-75 CNS 90% | SNB-19 CNS 111% | U251 CNS 99% | PC-3 prostate 86.2% | SK-MEL-5 melanoma 85.3% | UACC-62 melanoma 90.1% | LOX IMVI melanoma 86.7% | SK-MEL-2 melanoma 90.8% | SN12C renal 98.5% | UO-31 renal 64.8% | TK-10 renal 108% | ACHN renal 97.6% | A498 renal 89.5% | MOLT-4 leukemia 20.4%
active: CCRF-CEM leukemia 6.87%

COc1cc(C(=O)N2CCN(C(=O)c3cc(OC)c(OCc4ccccc4)cc3N)CC2)c(N)cc1OCc1ccccc1
inactive: HCT-15 colon 130% | HT29 colon 116% | SNB-75 CNS 108% | SNB-19 CNS 108% | PC-3 prostate 106% | SK-MEL-5 melanoma 71.4% | UACC-62 melanoma 114% | LOX IMVI melanoma 108% | SK-MEL-28 melanoma 123% | SK-MEL-2 melanoma 102% | EKVX NSCLC 90.8% | SN12C renal 111% | UO-31 renal 98.3% | TK-10 renal 131% | ACHN renal 159% | A498 renal 132% | MOLT-4 leukemia 101%

COc1cc2c(/C=C3/C(=O)Nc4ccc(O)cc43)c(Cl)n(Cc3cc(OC)c(OC)c(OC)c3)c2cc1C
inactive: HCT-15 colon 38.1% | HT29 colon 10.4% | SNB-75 CNS 32.2% | SNB-19 CNS 20.2% | PC-3 prostate 11.3% | UACC-62 melanoma 36.6% | LOX IMVI melanoma 39.7% | SK-MEL-28 melanoma 45.2% | SK-MEL-2 melanoma 36.7% | EKVX NSCLC 13.3% | SN12C renal 59.6% | TK-10 renal 25.8% | ACHN renal 130% | A498 renal 24.9%
active: SK-MEL-5 melanoma -64.5% | UO-31 renal -0.307% | CCRF-CEM leukemia -9.62% | MOLT-4 leukemia -24.1%

COc1cc(/C=C/C(=O)c2c(C)n([O-])c3cc(C)c(C)cc3[n+]2=O)cc(OC)c1OC
inactive: HCT-15 colon 51.7% | HT29 colon 70.6% | SNB-75 CNS 50.5% | SNB-19 CNS 60.5% | PC-3 prostate 59.6% | SK-MEL-5 melanoma 59% | UACC-62 melanoma 64% | LOX IMVI melanoma 51.7% | SK-MEL-28 melanoma 72.9% | SK-MEL-2 melanoma 69.6% | EKVX NSCLC 79.2% | SN12C renal 72.8% | UO-31 renal 14.2% | TK-10 renal 77% | ACHN renal 69.2% | A498 renal 41.8% | CCRF-CEM leukemia 38% | MOLT-4 leukemia 44.3%

CC(C)(C)C(=O)Nc1nc2c(s1)CCc1ccn(S(=O)(=O)c3ccccc3)c1-2
inactive: HCT-15 colon 92.8% | HT29 colon 79.5% | SNB-75 CNS 89.6% | SNB-19 CNS 116% | U251 CNS 94.1% | PC-3 prostate 81.1% | SK-MEL-5 melanoma 99.9% | LOX IMVI melanoma 84.5% | SK-MEL-28 melanoma 101% | EKVX NSCLC 87.7% | SN12C renal 112% | UO-31 renal 62.7% | TK-10 renal 82.1% | A498 renal 101% | CCRF-CEM leukemia 92.9% | MOLT-4 leukemia 70.8%

CCC1S/C(=N\N=C(/C)c2cc3ccccc3o2)N(c2ccccc2)C1=O (stereo not given)
active: CCRF-CEM leukemia -72.8% | MOLT-4 leukemia -80.8%
inactive: HCT-15 colon 107% | HT29 colon 98% | SNB-75 CNS 102% | SNB-19 CNS 100% | U251 CNS 96.7% | PC-3 prostate 81.7% | SK-MEL-5 melanoma 83.9% | LOX IMVI melanoma 93.7% | SK-MEL-28 melanoma 114% | EKVX NSCLC 135% | SN12C renal 120% | TK-10 renal 108% | ACHN renal 100% | A498 renal 136%

C=C1C(=O)O[C@H]2[C@H]1CC/C(C(=O)Nc1ccc(OC)c(C(N)=O)c1O)=C\CC[C@@]1(C)O[C@@H]21
active: CCRF-CEM leukemia 3.64%
inactive: HCT-15 colon 45.8% | HT29 colon 36% | SNB-75 CNS 88.5% | SNB-19 CNS 90.4% | PC-3 prostate 95.3% | SK-MEL-5 melanoma 86.7% | UACC-62 melanoma 67.5% | LOX IMVI melanoma 77.1% | SK-MEL-28 melanoma 52.9% | SK-MEL-2 melanoma 71.3% | EKVX NSCLC 73.4% | SN12C renal 61.1% | UO-31 renal 37.8% | TK-10 renal 22.6% | A498 renal 78.3% | MOLT-4 leukemia 13.9%

CCc1cccc(-c2ccccc2)c1
inactive: HCT-15 colon 103% | HT29 colon 114% | SNB-75 CNS 105% | SNB-19 CNS 107% | PC-3 prostate 99% | SK-MEL-5 melanoma 111% | LOX IMVI melanoma 109% | SK-MEL-28 melanoma 120% | SK-MEL-2 melanoma 116% | EKVX NSCLC 102% | SN12C renal 99.5% | UO-31 renal 87.8% | TK-10 renal 106% | ACHN renal 108% | MOLT-4 leukemia 88%
active: CCRF-CEM leukemia 8.01%

CCCCCCCC(=O)SCC/C=C/[C@@H]1CC(=O)NCc2nc(cs2)C2=N[C@@](C)(CS2)C(=O)N[C@@H](C(C)C)C(=O)N1
active: HT29 colon -22.4% | SK-MEL-5 melanoma -21.3% | UACC-62 melanoma -25% | LOX IMVI melanoma -91.8% | SK-MEL-2 melanoma -34.7% | ACHN renal 7.25% | A498 renal -50.3% | MOLT-4 leukemia 9.36%
inactive: HCT-15 colon 61% | SNB-75 CNS 35.8% | SNB-19 CNS 20.8% | PC-3 prostate 19.6% | SK-MEL-28 melanoma 25.3% | EKVX NSCLC 32.8% | SN12C renal 35.5% | UO-31 renal 18.9% | CCRF-CEM leukemia 21.3%

CCCC(C)(C)COC(=O)c1cccc(N)c1
inactive: HCT-15 colon 113% | HT29 colon 78.5% | SNB-75 CNS 94.5% | SNB-19 CNS 106% | PC-3 prostate 78.1% | SK-MEL-5 melanoma 102% | UACC-62 melanoma 96.6% | LOX IMVI melanoma 101% | SK-MEL-28 melanoma 117% | SK-MEL-2 melanoma 88% | EKVX NSCLC 101% | SN12C renal 98.4% | UO-31 renal 69.2% | TK-10 renal 84.5% | A498 renal 88.6% | CCRF-CEM leukemia 88.5% | MOLT-4 leukemia 56%

Source: PubChem BioAssay (NCI)
